Source: PubChem BioAssay
The source made the active and inactive calls.

Legend:
[1] = tested on: PRMT1 (protein arginine N-methyltransferase 1); experiment: small molecules binding arginine methyltransferase PRMT1 – biochemical, small-molecule microarray, 635 nm fluorescence, primary screen (AID 1088); settings: higher = more signal;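 note: binding of Prmt1 protein to compounds spotted on small-molecule microarray slides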
[2] = growth effects on S. cerevisiae YJM789 – YJM789 clinical isolate, OD600, 24 h, basal, primary screen (AID 1089); settings: higher = more signal, called active from +8 up or from −8 down;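 note: growth of clinical yeast isolate S. cerevisiae YJM 789 seeded 1000 cells per well; test concentration not given here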
[3] = S. pombe growth modifiers, basal conditions – strain 972, OD600, 24 h, no modulator, primary screen (AID 1090);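 note: basal condition with compound alone and no growth modifier present; test concentration not given here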; settings: S. pombe 972 growth, higher = more signal, called active from +8 up or from −8 down
[4] = budding yeast growth modifiers under rapamycin – strain BY4716, OD600, 96 h, primary screen (AID 1091); note: test concentration not given here; settings: S. cerevisiae BY4716 + rapamycin, higher = more signal, called active from +8 up or from −8 down
[5] = molecular target: Torsin-1A-interacting protein 2 (Homo sapiens) (UniProt Q8NFQ8); experiment: small molecules binding lysate-expressed LULL1 – cell lysate, human LULL1 lysate, 635/667 nm fluorescence, primary screen (AID 1092); settings: small-molecule microarray, hLULL1 lysate binding, 635 nm fluorescence; higher = more signal;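 note: probe is lysate of COS7 cells overexpressing human LULL1; score merges per-feature 667 nm fluorescence with signal-to-noise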
[6] = optical density change of DRC41 E. coli – strain DRC41, OD650, 24 h, E. coli filamentation project, primary screen (AID 1093);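 note: MC1000 strain lacking acrAB efflux and sulA so SOS filamentation is blocked; test concentration not given here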; settings: E. coli DRC41 growth, higher = more signal, called active from +8 up or from −8 down
[7] = probe aLefty2 binding to arrayed compounds – biochemical, biotinylated probe, 635/667 nm fluorescence, primary screen (AID 1094); settings: small-molecule microarray, higher = more signal;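 note: score merges spot fluorescence near 667 nm with spot signal-to-noise ratio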
[8] = tested on: Noggin (protein binding on small-molecule microarray); experiment: small molecules binding Noggin protein – biochemical, 635/667 nm fluorescence, primary screen (AID 1095); settings: 635 nm fluorescence, higher = more signal;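 note: score merges 667 nm feature fluorescence with signal to noise over triplicate slides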
[9] = molecular target: Neurogenic locus notch homolog protein 3 (Homo sapiens) (UniProt Q9UM47); experiment: small molecules binding NOTCH3 protein – biochemical, 635/667 nm fluorescence, primary screen (AID 1096); settings: small-molecule microarray, 635 nm fluorescence, higher = more signal
[10] = probe aEGFR binding to arrayed compounds – biochemical, biotinylated probe, 635/667 nm fluorescence, primary screen (AID 1097); settings: small-molecule microarray, higher = more signal;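 note: probe is a biotinylated anti-EGFR antibody binding compounds printed on slides; score combines fluorescence near 667 nm and signal to noise of each spot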
[11] = tested on: Plasmodium falciparum Sir2 (PF13_0152, Sir2A); experiment: Plasmodium falciparum Sir2A binding compounds – biochemical, small-molecule microarray, 635 nm fluorescence, primary screen (AID 1098); settings: fluorescence 635 nm, higher = more signal;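 note: score merges spot fluorescence intensity with its signal-to-noise ratio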
[12] = probe aDKK1 binding to arrayed compounds – biochemical, biotinylated probe, 635/667 nm fluorescence, primary screen (AID 1099); settings: small-molecule microarray, higher = more signal;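 note: score merges 667nm spot fluorescence with signal to noise across triplicate slides; reference of the scale not given here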
[13] = probe aCHRDL2 binding to arrayed compounds – biochemical, biotinylated probe, 635/667 nm fluorescence, primary screen (AID 1100); settings: small-molecule microarray, higher = more signal
[14] = change in splice reporter luminescence, either direction, cell-based, HEK293, spliceosome inhibition project, primary screen (AID 1101); settings: HEK293 splicing luciferase reporter, 24 h, higher = more signal, called active from +8 up or from −8 down;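 note: HEK293 cells carrying a splicing-competent luciferase reporter gene; test concentration not given here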
[15] = molecular target: Fibroblast growth factor 10 (Homo sapiens) (UniProt O15520); experiment: compounds binding fibroblast growth factor 10 – biochemical, small-molecule microarray, 635 nm fluorescence, primary screen (AID 1102); settings: FGF10 binding, fluorescence 635 nm, higher = more signal
[16] = tested on: glycogen synthase kinase-3 (GSK3A per assay name; protocol says GSK3B); experiment: compounds binding glycogen synthase kinase-3 – biochemical, small-molecule microarray, 635 nm fluorescence, GSK3A, primary screen (AID 1103); settings: fluorescence 635 nm, higher = more signal; note: the record names both GSK3A and GSK3B
[17] = molecular target: Epidermal growth factor receptor (Homo sapiens) (UniProt P00533); experiment: compounds binding epidermal growth factor receptor – biochemical, small-molecule microarray, 635 nm fluorescence, primary screen (AID 1104); settings: EGFR binding, higher = more signal;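 note: score merges 667 nm emission intensity with spot signal to noise over triplicate slides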
[18] = molecular target: Follistatin-related protein 3 (Homo sapiens) (UniProt O95633); experiment: compounds binding follistatin-related protein 3 – biochemical, small-molecule microarray, 635 nm fluorescence, primary screen (AID 1105); settings: FSTL3 binding, higher = more signal;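 note: score merges emission near 667 nm and signal to noise per printed spot across three slides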
[19] = molecular target: Dickkopf-related protein 1 (Homo sapiens) (UniProt O94907); experiment: small molecules binding DKK1 protein – biochemical, small-molecule microarray, 635 nm fluorescence scan, primary screen (AID 1106); settings: higher = more signal;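 note: score merges emission near 667 nm with signal to noise over three replicate slides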
[20] = tested on: Inhibin beta A chain (activin A); experiment: small molecules binding activin A – biochemical, small-molecule microarray, 635 nm fluorescence scan, primary screen (AID 1107); settings: INHBA, higher = more signal;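 note: mouse activin A protein probed at 4.33 µg/mL on printed slides; score merges bound-protein fluorescence near 667 nm with spot signal-to-noise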

Chain of Neurogenic locus notch homolog protein 3 (Homo sapiens) (Q9UM47 whole entry, looked up): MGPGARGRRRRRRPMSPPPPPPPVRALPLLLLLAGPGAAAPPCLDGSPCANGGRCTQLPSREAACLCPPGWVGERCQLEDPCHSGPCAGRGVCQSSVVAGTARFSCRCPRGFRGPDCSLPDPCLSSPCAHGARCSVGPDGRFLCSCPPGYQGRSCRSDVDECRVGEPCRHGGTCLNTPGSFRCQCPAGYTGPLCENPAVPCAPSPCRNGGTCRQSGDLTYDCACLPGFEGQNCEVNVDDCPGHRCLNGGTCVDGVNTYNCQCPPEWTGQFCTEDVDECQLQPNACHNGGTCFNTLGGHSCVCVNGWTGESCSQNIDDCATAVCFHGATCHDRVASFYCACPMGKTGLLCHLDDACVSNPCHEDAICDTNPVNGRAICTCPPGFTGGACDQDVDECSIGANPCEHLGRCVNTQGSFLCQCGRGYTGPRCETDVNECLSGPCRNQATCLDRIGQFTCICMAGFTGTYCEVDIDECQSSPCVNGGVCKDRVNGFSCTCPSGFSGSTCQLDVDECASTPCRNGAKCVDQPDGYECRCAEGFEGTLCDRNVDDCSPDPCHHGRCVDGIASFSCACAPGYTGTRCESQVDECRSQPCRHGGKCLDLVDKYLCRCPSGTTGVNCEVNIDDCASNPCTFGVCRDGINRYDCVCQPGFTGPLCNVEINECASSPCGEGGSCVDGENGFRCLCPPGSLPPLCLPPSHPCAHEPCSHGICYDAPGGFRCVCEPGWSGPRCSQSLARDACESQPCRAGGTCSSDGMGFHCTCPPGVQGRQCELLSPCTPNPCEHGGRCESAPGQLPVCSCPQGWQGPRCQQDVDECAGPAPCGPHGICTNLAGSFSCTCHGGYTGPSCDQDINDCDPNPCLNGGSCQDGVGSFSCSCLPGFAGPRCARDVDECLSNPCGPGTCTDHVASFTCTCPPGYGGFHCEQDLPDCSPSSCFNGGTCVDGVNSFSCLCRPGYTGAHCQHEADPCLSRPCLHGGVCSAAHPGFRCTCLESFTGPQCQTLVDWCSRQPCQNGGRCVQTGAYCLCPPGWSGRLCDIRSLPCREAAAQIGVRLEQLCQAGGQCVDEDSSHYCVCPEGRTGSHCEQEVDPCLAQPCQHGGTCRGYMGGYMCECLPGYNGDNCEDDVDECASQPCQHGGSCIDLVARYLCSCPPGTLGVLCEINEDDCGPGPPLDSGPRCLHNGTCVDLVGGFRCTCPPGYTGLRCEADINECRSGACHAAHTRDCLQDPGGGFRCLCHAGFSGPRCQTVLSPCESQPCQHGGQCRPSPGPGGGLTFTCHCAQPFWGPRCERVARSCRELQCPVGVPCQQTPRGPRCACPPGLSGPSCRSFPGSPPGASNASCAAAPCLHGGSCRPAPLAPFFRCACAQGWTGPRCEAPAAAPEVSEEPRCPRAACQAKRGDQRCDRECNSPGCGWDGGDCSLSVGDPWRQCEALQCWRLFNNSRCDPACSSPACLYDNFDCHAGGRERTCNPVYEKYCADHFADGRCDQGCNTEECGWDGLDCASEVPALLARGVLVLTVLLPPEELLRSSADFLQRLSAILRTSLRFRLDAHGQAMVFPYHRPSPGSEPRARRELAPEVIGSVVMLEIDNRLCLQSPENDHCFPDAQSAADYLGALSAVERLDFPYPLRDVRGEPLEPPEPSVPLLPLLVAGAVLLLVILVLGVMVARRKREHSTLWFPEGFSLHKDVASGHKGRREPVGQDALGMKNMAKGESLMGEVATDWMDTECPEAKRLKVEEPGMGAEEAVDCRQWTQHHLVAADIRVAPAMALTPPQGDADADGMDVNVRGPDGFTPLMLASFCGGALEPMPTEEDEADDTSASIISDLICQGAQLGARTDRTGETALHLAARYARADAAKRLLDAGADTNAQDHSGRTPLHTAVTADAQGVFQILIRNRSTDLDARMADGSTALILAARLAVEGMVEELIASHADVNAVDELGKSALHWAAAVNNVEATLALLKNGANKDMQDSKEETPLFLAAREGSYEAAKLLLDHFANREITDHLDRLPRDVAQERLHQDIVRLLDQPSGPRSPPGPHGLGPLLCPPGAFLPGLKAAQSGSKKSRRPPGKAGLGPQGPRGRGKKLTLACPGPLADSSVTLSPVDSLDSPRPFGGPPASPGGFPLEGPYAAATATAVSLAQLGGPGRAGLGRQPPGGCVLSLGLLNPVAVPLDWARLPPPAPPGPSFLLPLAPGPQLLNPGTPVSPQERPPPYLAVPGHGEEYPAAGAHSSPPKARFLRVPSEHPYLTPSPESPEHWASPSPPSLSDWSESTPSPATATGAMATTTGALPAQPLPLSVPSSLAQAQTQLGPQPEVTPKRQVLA
Chain of Follistatin-related protein 3 (Homo sapiens) (O95633 whole entry, looked up): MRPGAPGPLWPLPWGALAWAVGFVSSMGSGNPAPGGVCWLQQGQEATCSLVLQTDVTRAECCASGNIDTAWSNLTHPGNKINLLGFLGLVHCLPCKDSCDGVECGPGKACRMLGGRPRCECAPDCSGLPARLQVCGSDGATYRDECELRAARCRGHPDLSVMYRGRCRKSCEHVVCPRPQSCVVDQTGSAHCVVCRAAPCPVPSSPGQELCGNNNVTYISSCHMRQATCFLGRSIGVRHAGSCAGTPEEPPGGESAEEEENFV
Chain of Torsin-1A-interacting protein 2 (Homo sapiens) (Q8NFQ8 whole entry, looked up): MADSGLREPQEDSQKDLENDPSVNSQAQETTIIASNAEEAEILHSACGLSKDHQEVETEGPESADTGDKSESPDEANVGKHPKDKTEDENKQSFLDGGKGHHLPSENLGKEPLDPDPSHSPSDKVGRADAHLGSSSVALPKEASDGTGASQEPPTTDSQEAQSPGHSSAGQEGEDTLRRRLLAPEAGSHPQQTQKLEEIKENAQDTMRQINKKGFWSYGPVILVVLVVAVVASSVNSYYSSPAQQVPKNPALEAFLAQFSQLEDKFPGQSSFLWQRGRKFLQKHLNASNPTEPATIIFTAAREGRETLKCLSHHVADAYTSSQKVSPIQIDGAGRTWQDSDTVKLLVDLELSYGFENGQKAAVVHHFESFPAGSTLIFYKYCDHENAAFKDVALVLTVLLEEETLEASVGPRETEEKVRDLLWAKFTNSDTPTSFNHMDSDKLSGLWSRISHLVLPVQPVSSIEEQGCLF
Chain of Fibroblast growth factor 10 (Homo sapiens) (O15520 whole entry, looked up): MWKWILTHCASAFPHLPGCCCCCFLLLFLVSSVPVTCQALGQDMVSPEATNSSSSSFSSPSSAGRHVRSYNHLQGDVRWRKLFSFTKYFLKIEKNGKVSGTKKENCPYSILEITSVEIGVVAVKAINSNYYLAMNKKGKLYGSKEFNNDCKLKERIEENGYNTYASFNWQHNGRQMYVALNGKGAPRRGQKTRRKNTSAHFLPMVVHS
Chain of Epidermal growth factor receptor (Homo sapiens) (P00533 whole entry, looked up): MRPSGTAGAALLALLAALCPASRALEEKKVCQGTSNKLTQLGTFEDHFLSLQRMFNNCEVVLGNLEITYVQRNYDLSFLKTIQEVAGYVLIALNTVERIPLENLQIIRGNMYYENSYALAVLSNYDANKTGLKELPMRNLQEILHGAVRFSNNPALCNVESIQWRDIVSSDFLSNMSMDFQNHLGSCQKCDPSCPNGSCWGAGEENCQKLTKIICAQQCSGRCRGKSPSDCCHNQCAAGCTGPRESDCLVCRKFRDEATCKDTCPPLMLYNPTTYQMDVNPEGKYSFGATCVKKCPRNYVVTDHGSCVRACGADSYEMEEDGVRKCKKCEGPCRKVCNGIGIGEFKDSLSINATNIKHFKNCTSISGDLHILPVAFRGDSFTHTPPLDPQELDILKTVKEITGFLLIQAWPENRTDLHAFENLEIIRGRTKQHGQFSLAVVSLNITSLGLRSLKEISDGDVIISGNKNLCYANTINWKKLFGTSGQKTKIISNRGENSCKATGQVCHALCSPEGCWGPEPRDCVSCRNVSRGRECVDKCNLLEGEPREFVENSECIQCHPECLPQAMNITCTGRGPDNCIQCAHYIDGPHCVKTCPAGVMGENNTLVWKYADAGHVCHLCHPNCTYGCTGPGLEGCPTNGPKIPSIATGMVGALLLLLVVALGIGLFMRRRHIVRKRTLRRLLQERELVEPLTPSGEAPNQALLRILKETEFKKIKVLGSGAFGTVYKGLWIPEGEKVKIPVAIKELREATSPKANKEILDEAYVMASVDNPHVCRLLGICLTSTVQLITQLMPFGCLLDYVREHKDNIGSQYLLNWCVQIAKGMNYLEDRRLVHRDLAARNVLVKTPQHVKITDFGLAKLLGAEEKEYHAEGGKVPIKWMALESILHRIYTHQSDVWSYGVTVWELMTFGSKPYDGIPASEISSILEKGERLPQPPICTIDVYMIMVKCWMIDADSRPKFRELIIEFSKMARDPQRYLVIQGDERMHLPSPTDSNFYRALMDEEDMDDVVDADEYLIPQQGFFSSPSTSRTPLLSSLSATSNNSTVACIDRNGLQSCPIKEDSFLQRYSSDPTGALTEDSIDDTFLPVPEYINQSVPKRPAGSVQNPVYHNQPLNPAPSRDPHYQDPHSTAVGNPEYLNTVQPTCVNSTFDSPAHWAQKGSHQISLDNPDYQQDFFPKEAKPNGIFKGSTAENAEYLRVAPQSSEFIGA
Chain of Dickkopf-related protein 1 (Homo sapiens) (O94907 whole entry, looked up): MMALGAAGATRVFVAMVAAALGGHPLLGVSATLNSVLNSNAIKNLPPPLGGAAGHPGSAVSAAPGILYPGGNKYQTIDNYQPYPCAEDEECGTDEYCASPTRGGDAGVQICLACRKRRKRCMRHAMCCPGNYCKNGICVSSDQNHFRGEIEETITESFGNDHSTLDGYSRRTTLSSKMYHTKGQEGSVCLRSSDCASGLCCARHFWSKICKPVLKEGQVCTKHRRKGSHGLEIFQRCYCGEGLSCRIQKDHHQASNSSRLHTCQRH

In the case of `CCOC(=O)[C@H](CC(C)C)NC(=O)CCC1CC(OC(=O)NCc2cccc3ccccc23)CC2(CCCC(COC(=O)NCCc3ccc(Cl)cc3)O2)O1` (stereo not given in full), the composite z-score [1] is reported as 0.333, the z-score [2] is reported as -1.16 (inactive) and the z-score [3] is reported as -0.858 (inactive). The z-score [4] was -0.164 (inactive), the composite z-score [5] was 1.04 and the z-score [6] was -0.0339 (inactive). The composite z-score [7] was -0.188, the composite z-score [8] was 0.434 and the composite z-score [9] was 0.741. The composite z-score [10] was -0.0334, the composite z-score [11] was 0.409 and the composite z-score [12] was -0.0738. The composite z-score [13] was -0.406, the z-score [14] was -1.18 (inactive) and the composite z-score [15] was 0.365. It also gave a composite z-score [16] of 0.355, a composite z-score [17] of 0.681 and a composite z-score [18] of 0.726. For the same compound, the composite z-score [19] was 0.323 and the composite z-score [20] was -0.293.

In the case of `CCOC(=O)[C@H](CC(C)C)NC(=O)CCC1CC(OC(=O)NCc2cccc3ccccc23)CC2(CCCC(COC(=O)NCCOC)O2)O1` (stereo not given in full), the composite z-score [1] is reported as 1.5, the z-score [2] is reported as -1.43 (inactive) and the z-score [3] is reported as -0.837 (inactive). The z-score [4] was -1.09 (inactive), the composite z-score [5] was 2.7 and the z-score [6] was -0.157 (inactive). It also gave a composite z-score [7] of -0.0633, a composite z-score [8] of 0.607 and a composite z-score [9] of 1.08. The composite z-score [10] was 0.0576, the composite z-score [11] was 0.546 and the composite z-score [12] was -0.164. The composite z-score [13] was -0.401, the z-score [14] was -1.8 (inactive) and the composite z-score [15] was 0.799. For the same compound, the composite z-score [16] was 1.3, the composite z-score [17] was 0.412 and the composite z-score [18] was 1.17. The composite z-score [19] was 0.358 and the composite z-score [20] was -0.0748.

With `CC(C)=NO[C@H](C)c1cn([C@H](CO)Cc2ccccc2)nn1` the composite z-score [1] was 0.325, the z-score [2] was -0.43 (inactive) and the z-score [3] was -0.594 (inactive). For the same compound, the z-score [4] was 0.245 (inactive), the composite z-score [5] was 1.09 and the z-score [6] was 0.208 (inactive). For the same compound, the composite z-score [7] was -0.166, the composite z-score [8] was -0.0003 and the composite z-score [9] was 0.104. For the same compound, the composite z-score [10] was -0.0406, the composite z-score [11] was 0.618 and the composite z-score [12] was -0.309. For the same compound, the composite z-score [13] was -0.113, the z-score [14] was 1 (inactive) and the composite z-score [15] was 0.443. The composite z-score [16] was -0.122, the composite z-score [17] was 0.17 and the composite z-score [18] was -0.275. For the same compound, the composite z-score [19] was 0.291 and the composite z-score [20] was 0.576.

In the case of `C#CCCCON=C1C[C@@H](O)[C@@H](O)[C@@H]2[C@@H]3C(=O)N(C(C)(C)C)C(=O)[C@@H]3CC[C@@H]12`, the composite z-score [1] is reported as -0.227, the z-score [2] is reported as 0.266 (inactive) and the z-score [3] is reported as 0.0546 (inactive). For the same compound, the z-score [4] was 0.934 (inactive), the composite z-score [5] was 0.148 and the z-score [6] was -0.131 (inactive). The composite z-score [7] was 0.502, the composite z-score [8] was -1.11 and the composite z-score [9] was -1.07. The composite z-score [10] was -0.106, the composite z-score [11] was 0.856 and the composite z-score [12] was 1.19. For the same compound, the composite z-score [13] was 1.28, the z-score [14] was 0.624 (inactive) and the composite z-score [15] was -0.624. It also gave a composite z-score [16] of -0.545, a composite z-score [17] of -0.306 and a composite z-score [18] of -0.576. For the same compound, the composite z-score [19] was -1.1 and the composite z-score [20] was 0.477.
